The target in assay [1] is T1, Ephrin type-A receptor 3 (Homo sapiens) (UniProt P29320).
T1 sequence (whole entry): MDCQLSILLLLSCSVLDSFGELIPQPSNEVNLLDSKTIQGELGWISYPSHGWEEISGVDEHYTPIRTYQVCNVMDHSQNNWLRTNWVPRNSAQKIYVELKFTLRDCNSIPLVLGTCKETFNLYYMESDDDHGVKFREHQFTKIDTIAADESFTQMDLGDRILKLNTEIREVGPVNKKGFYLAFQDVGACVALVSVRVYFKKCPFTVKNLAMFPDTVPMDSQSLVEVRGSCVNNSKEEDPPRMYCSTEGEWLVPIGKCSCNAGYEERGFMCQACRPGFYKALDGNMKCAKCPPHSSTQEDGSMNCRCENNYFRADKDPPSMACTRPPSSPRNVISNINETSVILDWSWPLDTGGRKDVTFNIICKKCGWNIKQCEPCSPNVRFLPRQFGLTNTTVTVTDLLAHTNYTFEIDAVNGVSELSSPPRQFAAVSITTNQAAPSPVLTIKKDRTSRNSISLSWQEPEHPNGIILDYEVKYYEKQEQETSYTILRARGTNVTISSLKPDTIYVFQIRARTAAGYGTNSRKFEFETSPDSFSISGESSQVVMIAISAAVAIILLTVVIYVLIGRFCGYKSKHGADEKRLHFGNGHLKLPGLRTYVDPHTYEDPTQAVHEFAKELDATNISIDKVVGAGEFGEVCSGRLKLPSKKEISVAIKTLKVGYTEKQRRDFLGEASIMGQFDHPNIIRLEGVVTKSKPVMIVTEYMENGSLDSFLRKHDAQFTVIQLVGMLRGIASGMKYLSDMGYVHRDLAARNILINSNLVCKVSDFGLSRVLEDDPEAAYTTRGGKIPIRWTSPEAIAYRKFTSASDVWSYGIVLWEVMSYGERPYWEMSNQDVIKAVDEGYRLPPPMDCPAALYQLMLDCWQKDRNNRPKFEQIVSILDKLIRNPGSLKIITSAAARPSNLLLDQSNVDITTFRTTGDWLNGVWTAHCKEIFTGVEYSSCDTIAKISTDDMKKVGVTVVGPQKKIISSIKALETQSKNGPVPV
To be noted: at 10 µM.

Assay [2] addresses Ephrin type-A receptor 4 (Homo sapiens) (UniProt P54764). Conditions: at 1 µM.
Assay [3] shares this target. To be noted: at 10 µM.
Assay [4] deals with Ephrin type-A receptor 5 (Homo sapiens) (UniProt P54756). Conditions: at 1 µM.
Sequence of Ephrin type-A receptor 5 (Homo sapiens) (P54756 whole entry): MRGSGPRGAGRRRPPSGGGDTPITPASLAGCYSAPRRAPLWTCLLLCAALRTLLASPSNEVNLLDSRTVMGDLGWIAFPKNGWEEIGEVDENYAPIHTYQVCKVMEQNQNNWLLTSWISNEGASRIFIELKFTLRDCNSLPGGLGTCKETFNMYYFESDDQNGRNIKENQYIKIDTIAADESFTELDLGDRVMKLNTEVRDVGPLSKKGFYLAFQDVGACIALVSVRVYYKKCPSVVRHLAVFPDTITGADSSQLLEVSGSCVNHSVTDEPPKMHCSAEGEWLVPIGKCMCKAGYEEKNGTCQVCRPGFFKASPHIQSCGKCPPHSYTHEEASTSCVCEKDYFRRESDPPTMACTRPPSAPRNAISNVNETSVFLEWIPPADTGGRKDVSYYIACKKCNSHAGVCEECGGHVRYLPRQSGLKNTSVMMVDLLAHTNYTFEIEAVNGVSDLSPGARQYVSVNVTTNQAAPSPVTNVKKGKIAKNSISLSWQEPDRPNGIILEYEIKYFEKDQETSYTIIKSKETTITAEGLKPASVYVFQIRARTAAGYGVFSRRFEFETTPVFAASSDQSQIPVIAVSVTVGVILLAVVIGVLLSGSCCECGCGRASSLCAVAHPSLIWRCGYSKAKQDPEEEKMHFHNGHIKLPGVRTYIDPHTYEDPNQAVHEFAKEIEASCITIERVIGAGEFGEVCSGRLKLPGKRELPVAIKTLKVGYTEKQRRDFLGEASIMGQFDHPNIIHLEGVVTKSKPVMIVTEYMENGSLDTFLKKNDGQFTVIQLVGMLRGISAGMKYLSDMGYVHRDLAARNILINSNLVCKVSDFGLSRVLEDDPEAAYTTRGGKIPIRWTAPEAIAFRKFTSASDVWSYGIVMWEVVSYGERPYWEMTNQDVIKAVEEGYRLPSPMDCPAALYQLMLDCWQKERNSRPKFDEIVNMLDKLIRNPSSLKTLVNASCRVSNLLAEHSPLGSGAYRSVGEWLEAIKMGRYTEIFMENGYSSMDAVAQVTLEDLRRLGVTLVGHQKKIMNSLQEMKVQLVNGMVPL
For assay [5] the target is unchanged. Conditions: at 10 µM.
Assay [6] concerns the target Ephrin type-A receptor 7 (Homo sapiens) (UniProt Q15375). Conditions: at 1 µM.
For assay [7] the target is unchanged. To be noted: at 10 µM.
The target of assay [8] is T2, Ephrin type-A receptor 8 (Homo sapiens) (UniProt P29322).
T2 sequence (whole entry): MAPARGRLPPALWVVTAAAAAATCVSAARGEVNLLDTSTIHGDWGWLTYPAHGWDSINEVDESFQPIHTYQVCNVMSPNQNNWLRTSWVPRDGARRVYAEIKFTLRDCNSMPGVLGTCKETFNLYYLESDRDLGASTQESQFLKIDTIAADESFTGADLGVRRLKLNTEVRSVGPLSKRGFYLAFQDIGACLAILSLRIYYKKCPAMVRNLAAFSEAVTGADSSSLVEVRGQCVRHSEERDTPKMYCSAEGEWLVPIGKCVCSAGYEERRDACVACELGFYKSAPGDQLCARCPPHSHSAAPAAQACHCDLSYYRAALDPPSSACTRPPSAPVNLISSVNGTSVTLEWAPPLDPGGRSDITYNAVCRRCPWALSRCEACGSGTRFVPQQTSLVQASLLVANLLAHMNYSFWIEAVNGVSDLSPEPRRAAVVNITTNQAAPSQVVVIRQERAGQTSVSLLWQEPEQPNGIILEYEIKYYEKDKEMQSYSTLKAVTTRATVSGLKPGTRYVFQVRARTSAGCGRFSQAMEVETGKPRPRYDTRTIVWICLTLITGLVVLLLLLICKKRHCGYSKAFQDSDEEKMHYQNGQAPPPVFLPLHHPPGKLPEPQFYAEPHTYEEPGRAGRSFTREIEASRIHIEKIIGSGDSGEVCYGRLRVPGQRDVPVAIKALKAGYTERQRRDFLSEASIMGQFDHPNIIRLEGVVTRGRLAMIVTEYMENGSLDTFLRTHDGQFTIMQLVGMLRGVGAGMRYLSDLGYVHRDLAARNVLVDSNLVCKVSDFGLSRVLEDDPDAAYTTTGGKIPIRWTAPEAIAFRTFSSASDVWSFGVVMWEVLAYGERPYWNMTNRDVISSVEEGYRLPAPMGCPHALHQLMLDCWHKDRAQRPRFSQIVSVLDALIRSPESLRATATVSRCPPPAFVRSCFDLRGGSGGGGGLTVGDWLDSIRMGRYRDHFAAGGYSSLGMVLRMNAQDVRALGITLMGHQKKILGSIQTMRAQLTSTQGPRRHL
To be noted: at 1 µM.

The target in assay [9] is T2, Ephrin type-A receptor 8 (Homo sapiens). Conditions: at 10 µM.
Assay [10] concerns the target T3, Ephrin type-B receptor 1 (Homo sapiens) (UniProt P54762).
T3 sequence (whole entry): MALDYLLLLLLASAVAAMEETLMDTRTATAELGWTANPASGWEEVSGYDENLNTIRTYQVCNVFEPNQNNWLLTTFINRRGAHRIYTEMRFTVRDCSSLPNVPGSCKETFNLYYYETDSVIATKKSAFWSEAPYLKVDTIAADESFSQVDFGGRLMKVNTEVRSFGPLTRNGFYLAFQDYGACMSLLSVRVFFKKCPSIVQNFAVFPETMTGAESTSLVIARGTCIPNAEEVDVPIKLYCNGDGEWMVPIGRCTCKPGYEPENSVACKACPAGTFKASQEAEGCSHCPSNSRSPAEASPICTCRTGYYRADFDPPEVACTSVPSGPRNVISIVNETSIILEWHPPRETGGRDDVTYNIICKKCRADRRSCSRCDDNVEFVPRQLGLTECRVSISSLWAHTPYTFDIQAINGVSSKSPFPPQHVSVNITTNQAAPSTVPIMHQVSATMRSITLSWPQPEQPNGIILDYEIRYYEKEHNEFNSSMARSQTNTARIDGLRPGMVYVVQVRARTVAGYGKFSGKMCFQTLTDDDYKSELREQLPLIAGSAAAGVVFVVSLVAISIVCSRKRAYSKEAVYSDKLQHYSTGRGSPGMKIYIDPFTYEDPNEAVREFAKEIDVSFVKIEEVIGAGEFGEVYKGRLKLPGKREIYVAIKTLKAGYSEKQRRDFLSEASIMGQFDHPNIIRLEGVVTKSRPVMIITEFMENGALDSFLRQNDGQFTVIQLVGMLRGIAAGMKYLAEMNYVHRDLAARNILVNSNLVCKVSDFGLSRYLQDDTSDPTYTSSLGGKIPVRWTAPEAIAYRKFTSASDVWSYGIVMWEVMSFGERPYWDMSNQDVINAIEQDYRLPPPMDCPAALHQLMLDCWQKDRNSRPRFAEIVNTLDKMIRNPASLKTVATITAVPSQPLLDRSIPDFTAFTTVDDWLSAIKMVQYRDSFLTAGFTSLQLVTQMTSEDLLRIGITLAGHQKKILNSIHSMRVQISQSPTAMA
Conditions: at 1 µM.

We go through one molecule from ChEMBL document CHEMBL2218924, “A broad activity screen in support of a chemogenomic map for kinase signalling research and drug discovery” (Biochem J, 2013).

Sequence of Ephrin type-A receptor 7 (Homo sapiens) (Q15375 28-998 limits assumed): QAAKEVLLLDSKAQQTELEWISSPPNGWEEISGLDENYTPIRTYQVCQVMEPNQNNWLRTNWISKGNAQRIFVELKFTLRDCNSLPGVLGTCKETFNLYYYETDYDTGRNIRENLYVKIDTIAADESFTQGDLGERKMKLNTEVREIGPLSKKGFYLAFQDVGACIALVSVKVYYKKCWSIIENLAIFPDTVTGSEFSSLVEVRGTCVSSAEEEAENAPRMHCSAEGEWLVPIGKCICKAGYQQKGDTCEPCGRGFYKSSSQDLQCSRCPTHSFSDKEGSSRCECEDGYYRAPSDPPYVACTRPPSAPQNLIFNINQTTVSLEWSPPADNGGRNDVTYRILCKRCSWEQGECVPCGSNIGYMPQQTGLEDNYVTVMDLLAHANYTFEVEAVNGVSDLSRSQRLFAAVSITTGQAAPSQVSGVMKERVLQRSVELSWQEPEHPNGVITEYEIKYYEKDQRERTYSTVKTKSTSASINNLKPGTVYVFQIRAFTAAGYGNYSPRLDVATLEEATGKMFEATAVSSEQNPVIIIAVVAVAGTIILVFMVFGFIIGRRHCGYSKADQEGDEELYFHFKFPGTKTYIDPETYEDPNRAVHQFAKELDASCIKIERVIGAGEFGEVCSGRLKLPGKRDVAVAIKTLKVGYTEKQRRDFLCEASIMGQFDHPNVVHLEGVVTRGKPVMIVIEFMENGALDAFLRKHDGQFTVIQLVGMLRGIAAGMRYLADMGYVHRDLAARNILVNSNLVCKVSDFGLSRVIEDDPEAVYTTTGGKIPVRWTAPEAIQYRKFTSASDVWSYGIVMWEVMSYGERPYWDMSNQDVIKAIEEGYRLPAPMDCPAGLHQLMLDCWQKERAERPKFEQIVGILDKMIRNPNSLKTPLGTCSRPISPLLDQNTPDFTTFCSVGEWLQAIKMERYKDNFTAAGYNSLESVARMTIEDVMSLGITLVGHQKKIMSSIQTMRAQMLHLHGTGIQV
Sequence of Ephrin type-A receptor 4 (Homo sapiens) (P54764 whole entry): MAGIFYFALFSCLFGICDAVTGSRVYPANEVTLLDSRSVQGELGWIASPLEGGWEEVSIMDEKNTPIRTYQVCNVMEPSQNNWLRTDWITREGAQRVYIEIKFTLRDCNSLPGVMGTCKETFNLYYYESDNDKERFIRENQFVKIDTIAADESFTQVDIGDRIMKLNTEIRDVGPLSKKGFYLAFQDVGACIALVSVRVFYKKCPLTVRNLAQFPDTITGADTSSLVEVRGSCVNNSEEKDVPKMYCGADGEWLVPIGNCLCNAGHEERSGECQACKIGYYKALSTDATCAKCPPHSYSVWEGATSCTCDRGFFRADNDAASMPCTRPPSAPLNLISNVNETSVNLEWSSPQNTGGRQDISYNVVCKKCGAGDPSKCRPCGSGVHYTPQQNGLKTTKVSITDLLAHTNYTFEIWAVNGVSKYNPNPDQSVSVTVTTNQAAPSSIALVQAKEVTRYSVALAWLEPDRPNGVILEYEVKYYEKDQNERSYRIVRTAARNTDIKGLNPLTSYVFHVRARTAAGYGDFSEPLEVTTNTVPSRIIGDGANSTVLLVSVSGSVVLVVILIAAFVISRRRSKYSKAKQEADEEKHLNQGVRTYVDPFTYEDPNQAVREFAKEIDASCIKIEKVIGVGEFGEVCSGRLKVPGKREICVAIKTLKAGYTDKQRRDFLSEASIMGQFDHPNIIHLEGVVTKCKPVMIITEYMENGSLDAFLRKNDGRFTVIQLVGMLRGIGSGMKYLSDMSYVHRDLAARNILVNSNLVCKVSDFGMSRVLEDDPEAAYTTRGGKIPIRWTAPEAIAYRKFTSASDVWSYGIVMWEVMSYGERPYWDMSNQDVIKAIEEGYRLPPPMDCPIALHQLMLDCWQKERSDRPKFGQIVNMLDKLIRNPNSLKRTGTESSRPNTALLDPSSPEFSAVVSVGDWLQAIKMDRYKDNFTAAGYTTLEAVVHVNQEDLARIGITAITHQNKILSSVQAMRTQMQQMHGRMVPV

As a reminder, the residual activity is the signal under treatment as a percentage of the control signal. In the case of `O=C1NC(=O)c2c1c1c3ccccc3[nH]c1c1[nH]c3cc(Br)ccc3c21`, the residual activity in assay [1] was 86%; in [2], 104%; in assay [3], 92%; in [4], 111%; in assay [5] it was 91%; in [6] it was 99%. The residual activity in [7] amounted to 93%; in [8], 95%; in [9], 88%; in assay [10], 106%.
